Screens deposited in PubChem by National Center for Advancing Translational Sciences (NCATS).
Shown are actives, neighbours in structure and some others; about 6.6% of the full set was active somewhere.
RGS4 inh: blocks human RGS4-accelerated GTP hydrolysis; Potency, µM (top dose mostly 114 µM), for inactives: at the top dose activity change, negative = inhibition, hits mostly inhibitors; AID 504845; actives 0.039% (n = 390,000); P49798; Transcreener GDP fluorescence polarization, RGS4-accelerated GTP hydrolysis; further: on the % scale 0 is the no-effect control and ±100 the full control effect; nearly all actives have a fitted effect of over 75% in size
Target sequence (P49798 whole entry, looked up): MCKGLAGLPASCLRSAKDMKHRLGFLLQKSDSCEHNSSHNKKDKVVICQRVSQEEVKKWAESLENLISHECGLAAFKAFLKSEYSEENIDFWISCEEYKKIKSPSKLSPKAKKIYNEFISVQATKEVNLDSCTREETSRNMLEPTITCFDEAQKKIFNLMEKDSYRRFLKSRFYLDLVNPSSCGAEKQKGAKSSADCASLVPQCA
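MLSMR compounds (23 nl, pin-transferred) preincubated 10 min at room temperature with a 500nM (2x) first reagent, then RGS4 at 900nM (2x) plus Transcreener GDP mix added; fluorescence polarization (620/688 nm) read before and after 90 min at 30 °C.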
MCF10A rereplic: induces DNA re-replication in MCF 10a normal breast cells; MCF 10A DNA re-replication, Hoechst nuclear intensity, 48 h; Potency, µM (highest dose often 46.1 µM), for inactives: at the top dose activity, positive = re-replication, actives largely listed as activators; actives 2.9% (n = 350,000); further: % of control where 0% means no effect; nearly all actives have a fitted effect of over 50% in size
KB-V1 cytotox: KB-V1 MDR subline cytotoxicity; AID 1347076; actives 3.4% (n = 400,000); KB-V1 MDR cells viability, CellTiter-Glo, 72 h; Potency, µM (series often up to 46.1 µM), actives largely listed as cytotoxic; further: on the % scale 0 is the no-effect control and ±100 the full control effect; nearly all actives have a fitted effect of over 60% in size
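KB-V1 MDR subline cells in DMEM (phenol-red free, 10% FBS) exposed to compounds in qHTS concentration series for 72 h at 37 degrees C. Viability read by CellTiter-Glo luminescence; concentration-effect curves fitted after normalization and correction.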
TSG101-PTAP inh: blocks PTAP/TSG101 interaction to inhibit HIV-1 budding. AID 493005. 340,000 tested, under 10 active. Fluorescence polarization, FITC-PTAP peptide / Tsg101 binding. Potency, µM (titrated, usually from 115 µM), for the others: at the top dose activity change, negative = inhibition, hits mostly inhibitors; active means well fitted inhibition curve with a large enough effect in the main read-out, with a control signal flat, not every such curve was filed as active; inconclusive means small, poorly fitted or top-dose-only effect, or effect the other way, or a change in a side signal; inactive means no such curve, though single readings can be large or run the other way; further: % of control where 0% means no effect
Target sequence (Q99816 whole entry, looked up): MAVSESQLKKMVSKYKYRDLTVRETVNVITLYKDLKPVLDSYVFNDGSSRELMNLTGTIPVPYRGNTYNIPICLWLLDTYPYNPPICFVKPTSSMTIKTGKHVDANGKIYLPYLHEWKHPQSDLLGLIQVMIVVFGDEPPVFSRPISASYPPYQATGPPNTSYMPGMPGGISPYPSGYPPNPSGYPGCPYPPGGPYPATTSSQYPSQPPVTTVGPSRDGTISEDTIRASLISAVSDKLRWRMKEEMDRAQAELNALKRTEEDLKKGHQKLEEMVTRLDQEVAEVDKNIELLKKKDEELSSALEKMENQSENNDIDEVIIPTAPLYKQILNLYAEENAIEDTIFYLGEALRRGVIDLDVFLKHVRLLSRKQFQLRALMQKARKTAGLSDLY
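Tsg101 binding domain (10 uM final) was mixed with compound and a FITC-labeled PTAP peptide (50 nM final) in HEPES pH 7.5 buffer with NaCl, Tween 20, EDTA and TCEP; fluorescence polarization was read after 20 min at r.t.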
SW480 rereplic: inducers of DNA re-replication in SW480 colon cancer cells; SW480 DNA re-replication, Hoechst DNA content imaging, 48 h; actives 1.8% (n = 340,000); AID 624297; Potency, µM (series often up to 46.1 µM), without a hit: top-dose re-replication activation, hits mostly activators; further: % of control where 0% means no effect; nearly all actives have a fitted effect of over 55% in size
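Image-based DNA-content assay: after two days of treatment, nuclei were labelled with the DNA dye Hoechst and imaged, and hits were compounds raising the count of nuclei showing high fluorescence intensity.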
KB-3-1 cytotox: KB-3-1 parental cell cytotoxicity; KB-3-1 viability, CellTiter-Glo ATP luminescence, 72 h; Potency, µM (top dose mostly 46.1 µM), most hits filed as cytotoxic; actives 1.4% (n = 400,000); further: on the % scale 0 is the no-effect control and ±100 the full control effect; nearly all actives have a fitted effect of over 60% in size
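Here the drug-naive KB-3-1 line serves as comparator for MDR sub-line selectivity; cells received compound titrations, 72 h at 37 °C, then CellTiter-Glo readout.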
* = called active by the depositor; [ ] = remark or other dose. Unless noted, the call rests on the fitted dose curve; in most records, active means well fitted curve in the direction sought with a large enough effect; inconclusive means small, poorly fitted or top-dose-only effect, or another doubt; inactive means no such curve, though single readings can be large; an effect the other way counts as inactive or inconclusive. Potency means the concentration at half of the fitted maximal effect.

Screening CCCN(CCC)CCNC(=O)C1CCN(Cc2nc(-c3ccc(Cl)cc3)oc2C)CC1 returned RGS4 inh 24%, MCF10A rereplic -3%, KB-V1 cytotox inconclusive, TSG101-PTAP inh -7%, SW480 rereplic 8% and KB-3-1 cytotox 23µM*.
Screening Cc1ccc(SCC(c2ccccc2)N2CCN(CCc3ccccc3)CCC2=O)cc1 (stereo not given) returned RGS4 inh -5%.
`c1ccc(-c2cc(-c3nnc4n3N=C(c3ccc5ccccc5c3)CS4)[nH]n2)cc1` gave RGS4 inh -10%, MCF10A rereplic 4.1µM*, KB-V1 cytotox 7.3µM*, SW480 rereplic inconclusive and KB-3-1 cytotox inactive.
`O=C(NCCc1ccccc1)c1cnc2sc(N3CCCCC3)nn2c1=O` gave RGS4 inh 19%, KB-V1 cytotox inconclusive and KB-3-1 cytotox inconclusive.
Screening CCc1cc2ccccc2nc1SCC(=O)Nc1cc(C)on1 returned RGS4 inh -12%, MCF10A rereplic inconclusive, KB-V1 cytotox inactive, TSG101-PTAP inh -1%, SW480 rereplic 2% and KB-3-1 cytotox inactive.
Screening COCCn1c(SCC(=O)N2CC(=O)Nc3ccccc32)nc2ccccc2c1=O returned RGS4 inh -12%[56.9 µM], MCF10A rereplic 8%, KB-V1 cytotox inactive, TSG101-PTAP inh -4%, SW480 rereplic inconclusive and KB-3-1 cytotox inactive.
CCc1ccc(CNC(=O)Cc2ccc(NC(=O)C3=C(C)OCCS3)cc2)cc1 was read as RGS4 inh -24%, MCF10A rereplic inconclusive, KB-V1 cytotox 1.2µM*, TSG101-PTAP inh 0%, SW480 rereplic inconclusive and KB-3-1 cytotox 1.2µM*.
Screening c1ccc(NCc2nc3ccccc3n2CCOc2ccccc2)cc1 returned RGS4 inh 11%, MCF10A rereplic 3%, KB-V1 cytotox inconclusive, TSG101-PTAP inh -1% and KB-3-1 cytotox inactive.
For COc1ccc2c(-c3ccccc3)cc(N3CCOCC3)nc2c1 the results were RGS4 inh 21%, MCF10A rereplic 21µM*, KB-V1 cytotox inactive, TSG101-PTAP inh -2%, SW480 rereplic 1% and KB-3-1 cytotox inactive.
Screening O=C(NNc1ccccc1)OCc1ccccc1 returned KB-V1 cytotox inactive and KB-3-1 cytotox inactive.
For O=C(Cc1ccc(N2CCNC2=O)cc1)N1CCCC(Nc2cccc(F)c2)C1 (stereo not given) the results were RGS4 inh 11%, MCF10A rereplic 3.7µM*, KB-V1 cytotox inconclusive, TSG101-PTAP inh 1%, SW480 rereplic inconclusive and KB-3-1 cytotox 4.1µM*.
`CCOc1ccccc1NC(=O)c1nc(SCc2ccccc2F)ncc1Cl` gave KB-V1 cytotox inactive and KB-3-1 cytotox inactive.
For Cc1ccc2c(c1)N(C(=O)NC1CCCCC1)C(C)(C)CC2C (stereo not given) the results were RGS4 inh 16%, MCF10A rereplic 9.2µM*, KB-V1 cytotox inactive, TSG101-PTAP inh -5%, SW480 rereplic inconclusive and KB-3-1 cytotox inactive.
For O=[N+]([O-])c1ccc(O)c(-c2cc(C(F)(F)F)nc(-c3ccccc3)n2)c1 the results were RGS4 inh 6%, MCF10A rereplic inconclusive, KB-V1 cytotox inconclusive, TSG101-PTAP inh 0%, SW480 rereplic 15% and KB-3-1 cytotox 1.5µM*.
Screening Cc1ccc(Cl)cc1N1CCN(C(=O)CSc2nnc3n2C(C)(C)Cc2ccccc2-3)CC1 returned RGS4 inh 7%, MCF10A rereplic 13µM*, KB-V1 cytotox 12µM*, TSG101-PTAP inh -2%, SW480 rereplic 5% and KB-3-1 cytotox inconclusive.
Screening CSc1nnc(-c2cc3c(s2)-c2ccccc2CC3)o1 returned RGS4 inh 7%, MCF10A rereplic inconclusive, KB-V1 cytotox inconclusive, TSG101-PTAP inh -5%, SW480 rereplic 0% and KB-3-1 cytotox inactive.
O=C(CSc1nnc(-c2cccnc2)n1C1CCCCC1)NC1CCCCC1 was read as RGS4 inh 27%, MCF10A rereplic 3%, KB-V1 cytotox 18µM*, TSG101-PTAP inh -4%, SW480 rereplic -9% and KB-3-1 cytotox inactive.
`O=C1c2cccc3c(N4CCCCC4)ccc(c23)C(=O)N1CCO` gave RGS4 inh -12%, MCF10A rereplic inconclusive, KB-V1 cytotox inconclusive, TSG101-PTAP inh -3%, SW480 rereplic inconclusive and KB-3-1 cytotox inactive.
For COc1ccccc1CNC(=O)c1c[nH]c2ccc(S(=O)(=O)Nc3cc(C)cc(C)c3)cc2c1=O the results were RGS4 inh 2%, KB-V1 cytotox inactive and KB-3-1 cytotox inactive.
`CCOC(=O)c1ccccc1NC(=O)CN1C(=O)CC(c2ccco2)Sc2ccccc21` (stereo not given) gave RGS4 inh 14%, KB-V1 cytotox inconclusive and KB-3-1 cytotox inactive.
For CC(C)(C)c1ccc(C(=O)NC2CCN(Cc3ccccc3)CC2)cc1 the results were RGS4 inh 15%, MCF10A rereplic -1%, KB-V1 cytotox inactive, TSG101-PTAP inh 1%, SW480 rereplic 16µM* and KB-3-1 cytotox inconclusive.
`COc1ccccc1CNC(=O)C1CCC(CNS(=O)(=O)c2ccc3c(c2)CCCC(=O)N3)CC1` (stereo not given) gave RGS4 inh -23%, KB-V1 cytotox inconclusive and KB-3-1 cytotox inactive.
Cc1ccc(N/N=C(\Cc2nc3ccccc3[nH]2)c2ccccc2)cc1 was read as RGS4 inh inconclusive, MCF10A rereplic inconclusive, KB-V1 cytotox 3.7µM*, TSG101-PTAP inh 1%, SW480 rereplic 1.8µM* and KB-3-1 cytotox 1.2µM*.
For O=C1N[C@@H](Cc2ccccc2)COC(=O)[C@@H](Cc2ccc(F)cc2)C/C=C\C[C@@H]1CC(=O)N(CCO)Cc1ccccc1 the results were RGS4 inh 25%, MCF10A rereplic 23µM*, KB-V1 cytotox inconclusive, TSG101-PTAP inh -7%, SW480 rereplic inconclusive and KB-3-1 cytotox inconclusive.
`COc1ccccc1-c1nnc(C2CCN(S(=O)(=O)c3ccc(CC(C)C)cc3)CC2)o1` gave RGS4 inh 5%, KB-V1 cytotox inactive and KB-3-1 cytotox inactive.
`CC(C)(Oc1ccc(Cl)cc1)C(=O)Nc1nc2ccc(S(C)(=O)=O)cc2s1` gave RGS4 inh -33%, KB-V1 cytotox inactive and KB-3-1 cytotox inactive.
